# Laboratory results as given in PubChem BioAssay AID624464 (National Center for Advancing Translational Sciences (NCATS), 2012).
# The whole screen tested about 360,000 compounds, of which about 810 (0.23%) were called active. The sample holds actives, similar compounds and a random draw of the others, so the mix is not that of the screen. Rule as the data show it: active = potentiation above about 50%; inconclusive = mostly about 30% to 49%; inactive = weaker than that.
# Target: D(2) dopamine receptor (Homo sapiens) (UniProt P14416)
# Sequence (P14416 whole entry, looked up): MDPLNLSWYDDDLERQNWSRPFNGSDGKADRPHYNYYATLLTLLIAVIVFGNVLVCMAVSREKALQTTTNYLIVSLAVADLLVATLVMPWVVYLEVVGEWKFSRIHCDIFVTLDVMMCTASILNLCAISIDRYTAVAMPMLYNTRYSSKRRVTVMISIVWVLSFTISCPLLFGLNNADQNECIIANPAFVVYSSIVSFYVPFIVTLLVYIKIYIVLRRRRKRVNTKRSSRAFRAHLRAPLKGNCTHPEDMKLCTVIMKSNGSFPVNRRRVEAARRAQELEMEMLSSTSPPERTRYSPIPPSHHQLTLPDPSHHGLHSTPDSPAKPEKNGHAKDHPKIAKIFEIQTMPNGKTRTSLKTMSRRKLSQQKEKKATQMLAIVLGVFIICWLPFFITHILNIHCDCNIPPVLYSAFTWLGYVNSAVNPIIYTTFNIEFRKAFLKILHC
# Experiment: Beta-Arrestin HTS for Positive Allosteric Modulators of the Human D2 Dopamine Receptor: Potentiators
# Conditions: DiscoveRx D2 beta-arrestin cells, luminescence, 90 min; hits give high values; 100% = 57 uM dopamine signal
# Description: There is great interest in identifying small molecule ligands for G-protein coupled receptors (GPCRs) as nearly 50% of all FDA-approved drugs target these important receptor proteins. […] Amongst the dopamine receptors (DARs), the D2 is arguably one of the most validated drug targets in neurology and psychiatry. For instance, all receptor-based antiparkinsonian drugs primarily work via stimulating the D2 DAR, whereas all FDA-approved antipsychotic agents are antagonists of this receptor. The D2 DAR is also therapeutically targeted in other disorders such as restless legs syndrome, tardive dyskinesia, Tourette's syndrome, and hyperprolactinemia.
# To this end, a miniaturized qHTS screen was developed to be screened against the Molecular Libraries Small Molecule Repository (MLSMR). This assay seeks to identify potentiators against the D2 DAR.
# NIH Molecular Libraries Probe Production Network [MLPCN]
# NIH Chemical Genomics Center [NCGC]
# PI Name: David Sibley, National Institutes of Neurological Disorders and Stroke
# DiscoveRx D2 cells were thawed from frozen stock and seeded at 2,100 cells/ 3 uL/well media (DiscoveRx Plating Reagent 2) with MultiDrop Combi dispenser (Thermo Scientific, Logan, UT) onto white tissue culture treated 1536-well Aurora plates (Brooks Automation, Chelmsford, MA) and allowed to attach overnight at 37 deg C, 5% CO2. Next, 23 nL/well of compound solutions in DMSO were added with a pintool transfer (Kalypsis, San Diego, CA). As the positive control, 1 uL/well dopamine (EC100, 57 uM final concentration) diluted in buffer (HBSS + 10 mM HEPES + SMB + 0.1 %Tween-20) was dispensed to 1 column of each plate. EC20 (Dopamine at 50 nM final concentration) was dispensed to the rest of the plate except columns 1 &2 which were used as negative control (EC=0, buffer only), 1 uL/well as well. The cells were stimulated by compounds and dopamine for 90 minutes at 37 deg C, 5% CO2, after which 1.5 uL/well of DiscoveRx detection reagent was added with BioRAPTR FRD dispenser. The detection reagent was prepared by mixing of Galacton Star Substrate, Emerald II solution and PathHunter buffer (supplied by the assay kit) together at 1:5:19 proportion accordingly just prior to dispensing. The plates were incubated at ambient temperature for 1 hour and then the luminescent signal was read on ViewLux plate reader (PerkinElmer, Waltham, MA).
row,Compound,potentiation
1,O=C(Cc1c[nH]c2ccccc12)N/N=C/c1cccc(F)c1,-9.63% (inactive)
2,CC(C)Nc1nnc(SC(C)C(=O)N(C)C2CCCCC2)s1 (stereo not drawn),-2.23% (inactive)
3,COCCCn1c(C(=O)NC2CCCCC2)cc2c(=O)n3cccc(C)c3nc21,-4.49% (inactive)
4,COc1ccc(CCNCc2c(-c3ccccc3)n(C)c3ccccc23)cc1,-20.4% (inactive)
5,O=C(Nc1ccccc1F)c1ccccc1-c1ccc(C(F)(F)F)cc1,-15.1% (inactive)
6,Cc1ccc(Cc2c(-c3ccco3)nc3ccc(Cl)cn23)cc1,-4.9% (inactive)
7,CC(C)(C)S(=O)N1Cc2cc(C(=O)NCCCN3CCOCC3)nc(-c3cccc(-c4cc5ccccc5o4)c3)c2[C@H]1CCO (stereo partly drawn),-2.56% (inactive)
8,C=CCn1c2c(c3ccccc31)CCC2,-5.75% (inactive)
9,CN(Cc1ccccc1)C(=O)COC(=O)/C=C/c1ccc2c(c1)OCO2,-10.6% (inactive)
10,COc1ccc(/C=C(\NC(=O)c2ccc(OCC(C)C)cc2)C(=O)OCc2ccco2)cc1,-7.94% (inactive)
11,CS(=O)(=O)c1sc(C(=O)NC(=S)Nc2ccc(OC(F)(F)F)cc2)c2c1C=CCC2,-5.92% (inactive)
12,COc1ccc(OC)c(S(=O)(=O)N2CCCC(C(=O)N3CCC(C(N)=O)CC3)C2)c1 (stereo not drawn),7.76% (inactive)
13,CC(C)Cc1ccc(S(=O)(=O)N2CCN(C(=O)c3ccco3)CC2)cc1,-6.64% (inactive)
14,O=C(NCCc1nnc2ccc(SCC(=O)N3CCOCC3)nn12)c1ccccc1,1.02% (inactive)
15,COc1cc(C(=O)N2CCN(S(=O)(=O)c3ccc(C(C)C)cc3)CC2)ccc1OCC(=O)N1CCOCC1,0.615% (inactive)
16,Cc1ccc(S(=O)(=O)N2CCN(C(=O)c3cc(S(=O)(=O)N4CCOCC4)ccc3F)CC2)cc1,0.45% (inactive)
17,N#Cc1ccc(COC(=O)Cn2nnc(-c3ccccc3)n2)cc1,-0.341% (inactive)
18,CC(C)S(=O)(=O)c1csc(NC(=O)Nc2ccc(Cl)cc2)c1Cl,-6.65% (inactive)
19,CNC(=O)/C(C#N)=C/c1c(F)cccc1Cl,21.1% (inactive)
20,CC(=O)Nc1ccc(S(=O)(=O)Oc2ccc(/C=N/N=C3/NC(=O)C(CC(=O)O)S3)cc2)cc1 (stereo not drawn),1.2% (inactive)
21,CC1C=CCC2C(=O)N(c3cccc(C(=O)N4CCCCCC4)c3)C(=O)C12 (stereo not drawn),-12.1% (inactive)
22,COc1cccc(CNC(=O)Cn2c(=O)oc3cc(S(=O)(=O)N4CCCCC4)ccc32)c1,-3.62% (inactive)

row,Compound,potentiation
1,CC(C)c1ccc(NC(=O)COC(=O)c2ccc(CN3CCCC3=O)cc2)cc1,0.762% (inactive)
2,O=C(Nc1ccc2cn[nH]c2c1)c1ccc(S(=O)(=O)N2CCOCC2)cc1,-3.76% (inactive)
3,Cc1ccc(S(=O)(=O)NCCc2nnc3ccc(SCc4cccnc4)nn23)cc1,-34.2% (inactive)
4,O=C(N/N=C/c1ccc([N+](=O)[O-])cc1)c1c[nH]c2ccccc12,64.1% (active)
5,N#Cc1cccc(CSc2nnc(CCCO)n2-c2ccccc2)c1,-7.69% (inactive)
6,COCCn1c(=NC(=O)c2ccccc2[N+](=O)[O-])sc2cc(S(C)(=O)=O)ccc21,74.4% (active)
7,Cc1ccc(S(=O)(=O)n2cccc2CO)cc1,-0.194% (inactive)
8,Cc1occc(=O)c1OCc1c(Cl)cccc1Cl,-9.29% (inactive)
9,CC1=C(C(=O)N(C(C)C)C(C)C)CC(CC(=O)NCC2CCCCC2)C(=O)N1Cc1ccccc1 (stereo not drawn),1.77% (inactive)
10,CCN(CC)S(=O)(=O)c1ccc(-c2cn3ccc(C)cc3n2)cc1,56% (active)
11,CC(C)c1ccc(Nc2ncccc2C#N)cc1,-6.55% (inactive)
12,O=C(CCc1ccccc1)Nc1ccc(NC(=O)C2CCCCC2)nc1,-8.09% (inactive)
13,CCOC(=O)CSc1nc2ccc(C)cc2n2cnnc12,0.488% (inactive)
14,CCC(C)NC(=O)C1CCCN(C(=O)NC2CCCCC2)C1 (stereo not drawn),2.71% (inactive)
15,CC(C)NC(=O)C1(C)CCCCCN1C(=O)c1ccc(-c2ccccc2)cc1 (stereo not drawn),-9.96% (inactive)
16,O=C(Nc1cc(F)ccc1F)c1ccc2c(=O)n3c(nc2c1)CCC3,-9.48% (inactive)
17,O=C(NCCCn1ccnc1)C(=O)NCC1OCCN1S(=O)(=O)c1cc(F)ccc1F (stereo not drawn),-2.44% (inactive)
18,CC(C)(C)N1C(=O)c2c(C(=O)OCc3ccccc3)[nH]c(-c3ccccc3)c2C1=O,-2.35% (inactive)
19,COC(=O)c1cccnc1NC(=S)NC(C)C,2.31% (inactive)
20,O=C(Oc1ccccc1C(=S)N1CCCCC1)c1cc([N+](=O)[O-])cc([N+](=O)[O-])c1,58.7% (active)
21,CCOc1ccc(N2C(=O)CC(N(CCc3ccc(OC)c(OC)c3)C(=S)Nc3ccccc3)C2=O)cc1 (stereo not drawn),-3.21% (inactive)
22,CC(C)Cc1nnc(NC(=O)CCC(=O)Nc2ccc3cn[nH]c3c2)s1,-12.9% (inactive)

row,Compound,potentiation
1,CCCc1cc(=O)[nH]c2nnc(SCC(=O)Nc3nnc(SCC)s3)n12,-13.8% (inactive)
2,COc1ccc(N2CC(C(=O)NCCS(=O)(=O)N3CCN(c4ccccc4)CC3)CC2=O)cc1 (stereo not drawn),-8.09% (inactive)
3,CCOC(=O)c1ccc(N2C(=O)CC(N(C)Cc3ccccc3)C2=O)cc1 (stereo not drawn),-5.22% (inactive)
4,COc1ccc(CCn2ccc(O)c(Cc3ccc(Cl)cc3Cl)c2=O)cc1OC,-38.7% (inactive)
5,CCCCn1c(N)c(N(CCC(C)C)C(=O)c2ccc(COc3ccccc3)o2)c(=O)[nH]c1=O,-0.984% (inactive)
6,COc1cccc(N(CC(=O)NCc2ccccc2)C(=O)CCC(=O)Nc2nccs2)c1,-2.58% (inactive)
7,CCOC(=O)c1cc2c(=O)[nH]c(C(Cl)(Cl)Cl)nc2o1,7.93% (inactive)
8,N/C(=N\OC(=O)Cc1ccccc1[N+](=O)[O-])c1ccc(Br)cc1,18.7% (inactive)
9,Cc1nn(C)c(C)c1S(=O)(=O)N1CCc2ccccc21,3.69% (inactive)
10,COCCn1c(=O)[nH]c(=O)c2cc(C(=O)c3cc(OC)ccc3O)cnc21,-0.0764% (inactive)
11,C=CCSc1ccc(S(=O)(=O)N2CCN(C)CC2)cn1,-3.17% (inactive)
12,Cc1ccc(S(=O)(=O)N2CCC3(CC2)OCCO3)c(C)c1,-6.31% (inactive)
13,O=C(Oc1ccc(Br)cc1C(=S)N1CCOCC1)c1cccc([N+](=O)[O-])c1,-0.594% (inactive)
14,C[C@H]1CN([C@@H](C)CO)C(=O)c2cc(-c3cccc(F)c3)cnc2O[C@@H]1CN(C)S(C)(=O)=O,7.41% (inactive)
15,COc1ccc(C(=O)O/N=C(\N)Cc2ccc(Cl)cc2Cl)cc1OC,94.6% (active)
16,CNc1cnc(-c2cc(OC)c(OC)c(OC)c2)cn1,0.325% (inactive)
17,CCCCN1C(=S)NC[C@@H]1C(C)CC (stereo partly drawn),-1.6% (inactive)
18,Cc1ccc(NC(=O)COC(=O)CN2CCCCCC2=O)c(C)c1,-1.65% (inactive)
19,COc1cccc2c1C(=O)c1c(O)c3c(c(O)c1C2=O)CC(O)(C(C)=NNC(=O)c1ccc(Cl)c(Cl)c1)CC3OC1CC(N)C(O)C(C)O1 (stereo not drawn),-9.55% (inactive)
20,C[C@@H](NC(=O)[C@@H]1Cc2ccccc2CN1)C(=O)NC1CCCC1,-3.01% (inactive)
21,Cc1cccc(CNC(=O)c2sc(=O)n(Cc3ccccc3C)c2C)c1,-5.51% (inactive)
22,COc1cc(C(=S)N2CCOCC2)cc(OC)c1OC(=O)c1ccc([N+](=O)[O-])cc1[N+](=O)[O-],136% (active)

row,Compound,potentiation
1,O=C(O)c1ccc(NN=CC2=C(N3CCOCC3)/C(=C/c3ccccc3)CC2)cc1,77.1% (active)
2,Cc1nn(CC(=O)Nc2ccc(C#N)cc2)c(C)c1[N+](=O)[O-],-8.67% (inactive)
3,COc1ccc(S(=O)(=O)NC2(C(F)(F)F)N=C3SCCN3C2=O)cc1 (stereo not drawn),-9.42% (inactive)
4,COC(=O)[C@H]1C[C@H](OC(=O)NCc2ccccc2)[C@@]2(O)CN(S(=O)(=O)c3ccc(C)cc3)CC2[C@H]1C(=O)OC (stereo partly drawn),-0.0644% (inactive)
5,COc1ccc(O)c(C(=O)c2cnc3onc(C(C)C)c3c2)c1,54.9% (active)
6,CC1=C(C(=O)N(C(C)C)C(C)C)CC(CC(=O)NCCCCc2ccccc2)C(=O)N1CCC1=CCCCC1 (stereo not drawn),-4.46% (inactive)
7,CCc1ccnc(NC(=O)Nc2ccc(OCc3ccccc3)cc2)c1,-1.75% (inactive)
8,CCCN(CC1CC1)C(=O)COC(=O)c1ccc(C)cc1O,-24.9% (inactive)
9,CCC(C)CCN1CCN=C1N(C)C (stereo not drawn),-8.79% (inactive)
10,COc1ccc(CN2C(CC(=O)Nc3cccnc3)c3ccc(C(F)(F)F)cc3S2(=O)=O)cc1 (stereo not drawn),-5.81% (inactive)
11,COc1ccc(C(=O)NCCNc2ccc([N+](=O)[O-])cn2)cc1,-11.5% (inactive)
12,Cc1ccccc1NC(=O)c1nn(-c2ccc(F)c(F)c2)ccc1=O,-20.8% (inactive)
13,OCC[C@H]1C[C@@H](O)[C@H](O)[C@@]2(OCCc3ccccc32)O1,-8.36% (inactive)
14,CCCc1nnc(SCC(=O)N2C(C)CCCC2C)n1CC (stereo not drawn),-7.75% (inactive)
15,CCOC(=O)c1cc(-c2sc(NC(=O)c3ccccc3)nc2C)n(-c2ccc(Br)cc2)n1,2.35% (inactive)
16,CCCCC(=O)N1CC2(C)CN(C(=O)CCCC)CC(C)(C1)C2=O,12.6% (inactive)
17,Cc1ccc(S(=O)(=O)N(CCCN(C)C)Cc2ccc3c(c2)OCO3)cc1,-10.1% (inactive)
18,C=C(C)CSc1nc(N)c2c3c(sc2n1)CCC3,-7.64% (inactive)
19,NC(Cc1ccc(F)cc1)c1csc(Nc2nncc3ccccc23)n1 (stereo not drawn),0.276% (inactive)
20,COC(=O)c1cc(S(=O)(=O)N2CCC(C(N)=O)CC2)oc1C,-5.83% (inactive)
21,COc1cccc(N2CC(C(=O)NCc3n[nH]c(=O)c4ccccc34)CC2=O)c1 (stereo not drawn),-3.09% (inactive)
22,CCOc1ccc(N2C(=O)CC(N(O)c3ccccc3)C2=O)cc1 (stereo not drawn),51.5% (active)
